This is an account of results in PubChem BioAssay (NCATS).

Structures are written as SMILES. Results filed as inconclusive are left out. Activity calls are given as the source filed them. Calls come from the whole dose curve; as a rule, active = well fitted curve in the direction sought with a large enough effect; inconclusive = small, poorly fitted or top-dose-only effect, or another doubt; inactive = no such curve, though single readings can be large; an effect the other way counts as inactive or inconclusive.
Note: nearly all actives have a fitted effect of over 35% in size.

The first experiment in a line: Quantitative highthroughput screen to assess conditional lethalithy of P12 Ichikawa cells grown in RPMI1640 with dialyzed fetal bovine serum (RPMI+ds) (AID 1963880).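 Note: 100% = DMSO wells and 0% = empty wells on each plate.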 The conditions noted are these: ATP luminescence, 48 h; Potency: P12-Ichikawa viability; series mostly up to 45.8 µM; viability: at the top concentration. The essentials:
(§1)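 Each medium arm—HPLM with 10% dialyzed FBS, or RPMI1640 with 5 mM glucose and 10% untreated or dialyzed FBS—was screened against an 11-point, 3-fold compound titration for 48 h at 37 °C, with CellTiter-Glo luminescence as endpoint.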
For `C[C@]12CC[C@H]3[C@@H](CCC4=CC(=O)CC[C@@]43C)[C@H]1CC[C@H]2O`, the “viability” value is 101% (inactive).

For the compound `CN(C)CCN(C)CCc1ccc(Cl)c(Cl)c1`, the “viability” value is 98.6% (inactive).

With `C[C@]12CC[C@H]3[C@@H](CCC4=CC(=O)CC[C@@]43C)[C@H]1CC[C@H]2OC(=O)CCC1CCCC1`, the “viability” value is 94% (inactive).

A short description of the next experiment: Quantitative highthroughput screen to assess conditional lethalithy of P12 Ichikawa cells grown in RPMI1640 with untreated serum (RPMI+s) (AID 1963881).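 For viability: 100% = DMSO wells and 0% = empty wells without cells.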 Note: potency is the fitted concentration of half-maximal effect. The conditions noted are these: ATP luminescence, 48 h; Potency: viability; series mostly up to 45.8 µM; viability: at the top concentration. The essentials: as §1
For `c1ccc(CCCN2CCN(CCOC(c3ccccc3)c3ccccc3)CC2)cc1`, the Potency is 18700 nM (active).

Regarding `O=C(O)CNC(=O)c1c(O)c2ccccc2n(Cc2ccccc2)c1=O`, the “viability” value was 100% (inactive).

For the compound `C[C@@]12OC(=O)[C@]1([C@@H](O)[C@@H]1C=CCCC1)NC(=O)[C@H]2CCCl`, the Potency is 235 nM (active).

`C[C@]12CCC(=O)C(O)=C1CC[C@@H]1[C@H]3CCC(=O)[C@@]3(C)CC[C@@H]12`: the “viability” value is 99.2% (inactive).

Regarding `O=C(NCC1CCOCC1)c1cnc(Nc2ccc(Cl)cc2Cl)nc1C(F)(F)F`, the “viability” value is 93.3% (inactive).

As for `CC(O)=C(C#N)C(=O)Nc1cc(Br)ccc1Br`, the “viability” value is 95.3% (inactive).

Regarding `CC(N[C@H]1C[C@H]1c1ccccc1)c1ccc2c(c1)OCCO2` (stereo partly specified), the “viability” value was 95.6% (inactive).

With `C[C@@H]1O[C@@H](O[C@@H]2C=C3CC[C@@H]4[C@@H](CC[C@]5(C)[C@H](c6ccc(=O)oc6)CC[C@@]45O)[C@@]3(C)CC2)[C@H](O)[C@H](O)[C@H]1O`, the Potency was 41.8 nM (active).

For the compound `O=C1C=CC[C@@H]2[C@H]3CCCN4CCC[C@@H](CN12)[C@@H]34`, the “viability” value was 98.4% (inactive).

For `CCOC(=O)c1c(C(C#N)=CN)c2ccc(Cl)c(Cl)c2n1C`, the “viability” value was 99% (inactive).

As for `C[C@]12CC[C@H](O)CC1=CC[C@H]1[C@H]3CCC(=O)[C@@]3(C)CC[C@@H]12`, the “viability” value was 92.5% (inactive).

Regarding `C[C@]12CC[C@H]3[C@@H](CCC4=CC(=O)CC[C@@]43C)[C@H]1CC[C@H]2OC(=O)CCC1CCCC1`, the “viability” value was 93.4% (inactive).

A short description of another experiment: Quantitative highthroughput screen to assess conditional lethalithy of SEM cells grown in Human Plasma-Like Medium with dialyzed fetal bovine serum (HPLM+ds) (AID 1963882). Note: potency is the fitted concentration of half-maximal effect. The following applies: SEM B-ALL cells in HPLM+ds, CellTiter-Glo viability, 48 h; series mostly up to 45.8 µM; viability: at the top concentration. Put shortly:
as §1
As to `CCN1C[C@]2(OC(=O)c3ccccc3NC(C)=O)CC[C@H](OC)[C@@]34[C@H]5CC6[C@@H](OC)C[C@](O)(C(C[C@@H]23)[C@@H]14)[C@@]5(O)[C@@H]6OC`, the “viability” value was 85.7% (inactive).

In the case of `O=c1[nH]c2ccc(Cl)cc2c(N[C@@H]2CN3CCC2CC3)c1-c1nc2ccccc2[nH]1`, the Potency was 41.8 nM (active).

On to `CCOC(=O)c1cncn1[C@H](C)c1ccccc1`, for which the “viability” value was 95.1% (inactive).

Turning to `Oc1ccc2c3c1O[C@H]1c4[nH]c5c(c4C[C@@]4(O)[C@@H](C2)N(CC2CC2)CC[C@]314)C[C@@]1(O)[C@H]2Cc3ccc(O)c4c3[C@@]1(CCN2CC1CC1)[C@H]5O4`, the “viability” value was 108% (inactive).

In the case of `CC(=CCCC1=CCC(C2=CC(=O)OC2O)OC1O)CCC1=C(C)CCCC1(C)C` (stereo unspecified), the “viability” value was 97.7% (inactive).

For the compound `C[C@]12CC[C@H]3[C@@H](CCC4=CC(=O)CC[C@@]43C)[C@H]1CC[C@H]2O`, the “viability” value is 102% (inactive).

Regarding `CN(C)CCN(C)CCc1ccc(Cl)c(Cl)c1`, the “viability” value is 90.6% (inactive).

As for `NC1=NC(=O)N2CC12` (stereo unspecified), the Potency was 3320 nM (active).

In the case of `C[C@@H]1[C@H](O)[C@@H](C)C=CC=CCCC=CC=CC=CC=C[C@H](O[C@H]2O[C@@H](C)[C@H](O)[C@@H](N)[C@@H]2O)CC2O[C@](O)(C[C@@H](O)[C@H](O)CC[C@@H](O)C[C@@H](O)C[C@@H](O)CC(=O)O[C@H]1C)C[C@H](O)[C@H]2C(=O)O`, the “viability” value was 110% (inactive).

`CC[C@@H]1[C@@H](C)O[C@@](O)([C@@H](C)[C@H](O)[C@H](C)[C@H]2OC(=O)C=CC=C[C@@H](C)[C@@H]([C@@H](C)[C@@H](O)[C@H](C)[C@@]3(O)C[C@H](O[C@H]4C[C@H](O)[C@H](O)[C@H](C)O4)[C@H](CC)[C@@H](C)O3)OC(=O)C=CC=C[C@@H]2C)C[C@H]1O[C@H]1C[C@H](O)[C@H](O)[C@H](C)O1`: the Potency was 2350 nM (active).

A further experiment is described as follows: Quantitative highthroughput screen to assess conditional lethalithy of SEM cells grown in RPMI1640 with unreated serum (RPMI+s) (AID 1963883).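 For viability: 100% = DMSO wells and 0% = empty wells without cells.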 Note: potency is the fitted concentration of half-maximal effect. The conditions noted are these: SEM B-ALL cells, CellTiter-Glo viability, 48 h; series mostly up to 45.8 µM; viability: at the top concentration. Put shortly:
as §1
As to `c1cc2c(cc1[C@H]1OC[C@H]3[C@H]1CO[C@H]3c1ccc3c(c1)OCO3)OCO2`, the “viability” value is 70% (inactive).

Consider `O=c1[nH]c2ccc(Cl)cc2c(N[C@@H]2CN3CCC2CC3)c1-c1nc2ccccc2[nH]1`, for which the Potency was 83.3 nM (active).

`COc1ccc(CC2NCCc3cc(OC)c(OC)cc32)cc1OC` (stereo unspecified): the Potency was 14800 nM (active).

Consider `C[C@]12Cc3cn[nH]c3C[C@@H]1CC[C@@H]1[C@H]2CC[C@@]2(C)[C@H]1CC[C@]2(C)O`, for which the “viability” value is 102% (inactive).

As for `Cc1c(N)nc([C@H](CC(N)=O)NC[C@@H](N)C(N)=O)nc1C(=O)N[C@H](C(=O)N[C@@H](C)[C@H](O)[C@@H](C)C(=O)N[C@@H](C(=O)NCCc1nc(-c2nc(C(=O)NCCC[S+](C)C)cs2)cs1)[C@@H](C)O)C(O[C@H]1O[C@H](CO)[C@H](O)[C@@H](O)[C@@H]1O[C@H]1O[C@H](CO)[C@@H](O)[C@H](OC(N)=O)[C@H]1O)c1cnc[nH]1` (stereo partly specified), the Potency was 3320 nM (active).

As for `O=[N+]([O-])c1ncc[nH]1`, the “viability” value was 82.7% (inactive).

In the case of `CC(N[C@H]1C[C@H]1c1ccccc1)c1ccc2c(c1)OCCO2` (stereo partly specified), the “viability” value was 102% (inactive).

As for `COc1ccc2c(c1)[C@]13CCCCC1C(C2)N(C)CC3` (stereo partly specified), the “viability” value is 103% (inactive).

For `C#C[C@]1(O)C=C[C@@H]2[C@@H]3CCC4=CC(=O)CC[C@@H]4[C@H]3CC[C@@]21CC`, the “viability” value was 97.7% (inactive).

Turning to `CCOC(=O)c1c(C(C#N)=CN)c2ccc(Cl)c(Cl)c2n1C`, the Potency was 18700 nM (active).

In the case of `C[C@]12CC[C@H]3[C@@H](CCC4=CC(=O)CC[C@@]43C)[C@H]1CC[C@H]2O`, the “viability” value was 85.2% (inactive).
